# Several values for one entry are separate records, joined by “and”; a condition that tells them apart may be missing. Identical values can stand only once. Compounds without any hit were thinned out: in the full panel of roughly 83,000, 20% have a hit.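 How to read the values: 0–100, growth inhibition (40 = 60% inhibited); 0, no net growth; -100 to 0, cell death (-40 = 40% of starting cells died; -100 = all dead).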 Unmarked numbers belong to inactive results. Activity calls are given as the source filed them. Rule for the calls: active = growth percent below 10; inactive = the rest.
# System: MDA-MB-468 breast
# Experiment: NCI-60 one-dose screen, 48 h (100 = growth as untreated, 0 = no growth, -100 = all killed)
# Conditions: 10 µM unless noted
row,Compound,growth
1,CCN1CCN(Cc2ccc(NC(=O)Nc3ccc(-n4ccc5c(NC(=O)c6ccccc6)nccc54)cc3)cc2C(F)(F)F)CC1,60.1%
2,COc1ccc2oc(=O)cc(Cn3cc(Cn4cnc5c4c(=O)n(C)c(=O)n5C)nn3)c2c1,101%
3,CCN(CC)CCN1C(=O)c2c(c(C)c3c(oc4cc(OC)ccc43)c2C)C1=O,114%
4,Oc1ccc(O)c(-[n+]2ccccc2)c1,91.8%
5,Cc1cccc(C)c1NC(=O)c1sc2nc3c(cc2c1N)C(=O)CCC3,34.3%
6,CCCS(=O)(=O)Nc1ccc(F)c(C(=O)c2c[nH]c3ncc(-c4ccc(OCCCC5CCCCN5)nc4)cc23)c1F (stereo not given),69.6%
7,C=CCn1c(SCC(=O)Nc2cccc(C(=O)/C=C/c3ccccc3Cl)c2)nc2ccccc2c1=O,98.1%
8,O=S(=O)(NCCCNc1cc(-c2cn(-c3ccccc3)nc2-c2cccc(O)c2)ccn1)c1ccc(Cl)cc1,-15.9% (active)
9,O=C(/C=C/c1ccccn1)c1ccccc1O,41.6% and 70.3%
10,CCCCCCCCCCCCCCCCOP(=O)([O-])OCC[N+](C)(C)C,-24% (active)
11,O=c1c2c(c(=O)n1O)c1c3ccc[nH]c3nc1c1nc3[nH]cccc3c12,64%
12,OCCN1CCN(CC/C=C2/c3ccccc3Sc3ccc(C(F)(F)F)cc32)CC1,68.4%
13,N#Cc1c(-c2ccccc2)cc(-c2ccccc2)n(CCCC(=O)NO)c1=O,33.3%
14,C=CC(=O)Nc1cccc(-c2nc(SC)nc(NCc3ccccc3)c2C#N)c1,52.1%
15,Cc1cccc2c(=O)c3c(sc12)c(NCCNCCO)nc1ccccc13,-19.1% (active)
16,COc1ccc(/C=C/c2nc(NCCCN(C)C)c3ccccc3n2)cc1,-43.8% (active)
17,C=C1C(=O)O[C@H]2[C@H]1CC/C(COC(=O)CCSSCCC(=O)OC/C1=C/CC[C@@]3(C)O[C@H]3[C@H]3OC(=O)C(=C)[C@@H]3CC1)=C\CC[C@@]1(C)O[C@@H]21,-54% (active)
18,C=CC(COC(c1ccccc1)(c1ccccc1)c1ccccc1)N(CC)CC (stereo not given),14.5%
19,Cc1cc(C)c(/C=C2\C(=O)Nc3ccc(NC(=O)CCCCCCC(=O)NO)cc32)[nH]1,13%
20,N=C(N)/N=C(\CCc1nc2ccccc2[nH]1)c1nc2ccccc2[nH]1,109%

row,Compound,growth
1,CCC#CC[C@H]1C/C=C2/C(=O)C=C[C@@H]2C/C=C\CCCC(=O)O1,-3.46% (active)
2,CNC1=C([N+](=O)[O-])C(c2ccc(OC)cc2)C(C#N)=C(c2ccc[nH]2)O1 (stereo not given),96.1%
3,CN1CCN(c2ccc(-c3ccc4ncc(C#N)c(Nc5ccc(F)c(Cl)c5)c4c3)cc2)CC1,1.52% (active)
4,c1csc(-c2ccc(CNc3c4ccccc4nc4ccccc34)cc2)c1,-72.5% (active)
5,Cn1cc(-c2ccc3nc(-c4ccc(CC(=O)Nc5cc(C(C)(C)C)no5)cc4)cnc3c2)cn1,14.8% [30 µM]
6,Cc1ccc(-c2csc(N)n2)cc1,104%
7,COc1cc2cc(Oc3ccc(NC(=O)Nc4cccc(C(F)(F)F)c4)cc3)c(C)nc2cc1OC,-32.5% (active)
8,OCCNc1nc(NCCO)nc(Nc2ccc(C3=NN(c4cc(Cl)cc(Cl)c4)C(c4ccc(C(F)(F)F)cc4)C3)cc2)n1 (stereo not given),39.7%
9,O=C1/C(=C/c2ccc(F)cc2)COc2ccc(O)cc21,86.4%
10,Cc1cc2c(F)c(Oc3ncnn4cc(OC[C@@H](C)OC(=O)[C@H](C)N)c(C)c34)ccc2[nH]1,71.5%
11,COc1ccc(-c2nc(SCC(=O)c3ccc(Br)cc3)[nH]c(=O)c2C#N)cc1,100%
12,CC(C)(C)n1cc(-c2ccnc(NCCNS(=O)(=O)c3ccc(C(F)(F)F)cc3)c2)c(-c2cccc(O)c2)n1,36.8%
13,COC(=O)c1c2c(c(C)[n+]([O-])c1C)C(=O)C=C(NCc1ccc(OC)cc1)C2=O,-61% (active)
14,NC1CCC(Nc2nc(NCc3ccc(-c4ccco4)nc3)c3ncn(C4CCCC4)c3n2)CC1 (stereo not given),-54.3% (active)
15,CCN1C[C@@H](C)n2c(c(O)c3c(=O)n(Cc4ccc(F)c(Cl)c4)nc(C(=O)NC)c32)C1=O,45%
16,O=C(CCn1c[n+](CC(=O)c2ccc(-c3ccccc3)cc2)c2ccccc21)Nc1cccc2cccnc12,-31.2% (active)
17,CC(O)CN1CCCCC1 (stereo not given),104%
18,COc1cc(C2NC(=O)c3ccccc3N2)ccc1OCCCCCOc1c(OC)cc(C2=NOC(c3cc(OC)c(OC)c(OC)c3)C2)cc1OC (stereo not given),9.53% (active)
19,CCCOc1ccc(-c2nc(-c3ccc(N)cc3)cs2)cc1,110%
20,COc1ccc(CSc2nc3cc(OC)c(OC)cc3c(=O)n2-c2ccc(OC)cc2OC)cc1,74.3%
